The source of these data is PubChem BioAssay (NCI).

Common to all, as to assay: NCI-60 one-dose screen, 48 h (100 = growth as untreated, 0 = no growth, -100 = all killed)
The subject of one assay is HCT-15 colon. To be noted: 10 µM unless noted.
The subject of another assay is HT29 colon. To be noted: 10 µM unless noted.
Another assay relates to SNB-19 CNS. The following applies: 10 µM unless noted.
The test system of the next assay is U251 CNS. The following applies: 10 µM unless noted.
Another assay relates to PC-3 prostate. To be noted: 10 µM unless noted.
In the next assay the test system is SK-MEL-5 melanoma. The following applies: 10 µM unless noted.
The next assay concerns UACC-62 melanoma. To be noted: 10 µM unless noted.
The next assay relates to LOX IMVI melanoma. The following applies: 10 µM unless noted.
The next assay concerns SK-MEL-28 melanoma. The following applies: 10 µM unless noted.
Another assay relates to SNB-75 CNS. The following applies: 10 µM.

The structures appear in SMILES notation. Compounds without any hit were thinned out: in the full panel of roughly 83,000, 20% have a hit.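 Interpretation: 100, growth as untreated; towards 0, rising growth inhibition; 0, no net growth; 0 to -100, cell death. Compounds scoring below 10 were considered active.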 Values without a mark were called inactive. Active and inactive are the calls of the source.

Take `CCN(CC)CCC(CNc1c2ccc(Cl)cc2nc2ccc(OC)cc12)c1ccccc1` (configuration not stated): the growth with HCT-15 colon is -18.4% (active); in the assay with HT29 colon it was -36.1% (active); with SNB-19 CNS, 5.5% (active); in the assay on U251 CNS it was -59.1% (active); in the assay with PC-3 prostate, 17.6%; in the assay with SK-MEL-5 melanoma, -97.9% (active). For the same compound, the growth is -61.2% (active) in the assay on UACC-62 melanoma, -25.4% (active) with LOX IMVI melanoma and -100% (active) in the assay on SK-MEL-28 melanoma.
In the case of `COc1ccc(C(=O)N2NC(=O)/C(=C/c3ccc(F)cc3)N=C2c2ccccc2)cc1`, the growth with HCT-15 colon is 73%; with HT29 colon it was 94.6%; in the assay with SNB-19 CNS it was 83.7%; in the assay with U251 CNS, 56.4%; in the assay with PC-3 prostate, 89.1%; in the assay on SK-MEL-5 melanoma it was 96.1%. Further, the growth in the assay with UACC-62 melanoma was 77.4%; in the assay on LOX IMVI melanoma, 91.7%; in the assay on SK-MEL-28 melanoma it was 102%.
As for `COc1ccc(C2NN=C3c4ccccc4CCC32)cc1` (configuration not stated), the growth in the assay on HCT-15 colon was 40%; in the assay on HT29 colon, 44.5%; in the assay with SNB-75 CNS it was 48.3%; with SNB-19 CNS, 76.5%; with U251 CNS, 80.4%; with PC-3 prostate, 66.6%. For the same compound, the growth in the assay with SK-MEL-5 melanoma is 15.2%; in the assay with UACC-62 melanoma, 49.9%; in the assay on LOX IMVI melanoma, 72.5%; in the assay with SK-MEL-28 melanoma it was 76%.
For `O=c1ccn(-c2ncnc3nc[nH]c23)cc1`, the growth with HCT-15 colon was 102%; in the assay with HT29 colon, 109%; with SNB-75 CNS it was 80.6%; in the assay on SNB-19 CNS it was 98.4%; in the assay on U251 CNS, 95.5%; in the assay on PC-3 prostate it was 96.6%. The growth was 114% with SK-MEL-5 melanoma, 92.8% in the assay on UACC-62 melanoma, 96.3% in the assay with LOX IMVI melanoma and 94.6% in the assay on SK-MEL-28 melanoma.
Take `CCCCCCCCCCCCNC(=O)[C@H]1CSC(c2cc3ccccc3s2)N1` (some centres not stated): the growth in the assay with HCT-15 colon was -34.1% (active); in the assay with HT29 colon, -8.26% (active); in the assay on SNB-19 CNS, 51.2%; with U251 CNS, -78.9% (active); in the assay with PC-3 prostate it was -17.4% (active); with SK-MEL-5 melanoma, 57.9%. Moreover, the growth is -76.2% (active) in the assay with UACC-62 melanoma, -85.7% (active) in the assay with LOX IMVI melanoma and -89% (active) in the assay on SK-MEL-28 melanoma.
On to `CC(=O)Nc1ccc(/C=C/C(=O)c2ccccc2)cc1`, for which the growth in the assay with HCT-15 colon was 91.9%; with HT29 colon, 83.8%; with SNB-19 CNS it was 77.7%; with U251 CNS, 74.7%; with PC-3 prostate, 66.8%; in the assay on SK-MEL-5 melanoma, 100%. The growth is 96.6% with UACC-62 melanoma, 93% in the assay with LOX IMVI melanoma and 103% in the assay with SK-MEL-28 melanoma.
For `COc1ccc(-c2cc3c(OC)c(OC)c(OC)cc3oc2=O)cc1`, the growth in the assay on HCT-15 colon was 37.9%; in the assay with HT29 colon it was 12%; with SNB-19 CNS, 65.8%; in the assay on U251 CNS, 40.6%; in the assay on PC-3 prostate, 62.1%; in the assay on SK-MEL-5 melanoma, 14.4%. Besides, the growth is 40.2% with UACC-62 melanoma, 46.8% in the assay on LOX IMVI melanoma and 67.5% in the assay with SK-MEL-28 melanoma.
Regarding `COc1cc(/C(C#N)=C/c2ccc3c(c2OC)OCO3)cc2c1OCO2`, the growth with HCT-15 colon was 33%; with HT29 colon, 0.067% (active); in the assay with SNB-19 CNS, 31.2%; in the assay with U251 CNS it was 18.9%; with PC-3 prostate it was 40.8%; in the assay with SK-MEL-5 melanoma, 36.9%. For the same compound, the growth with UACC-62 melanoma is 18.5%; with LOX IMVI melanoma, 24.2%; in the assay with SK-MEL-28 melanoma, 45.7%.
For `O=c1[nH]c(NCc2ccccc2)nc2nc(Nc3ccc(NC(=S)Nc4ccccc4)cc3)nc(-c3ccc(O)cc3O)c12`, the growth in the assay with HCT-15 colon is 105%; with HT29 colon, 125%; in the assay on SNB-75 CNS it was 91.7%; in the assay with SNB-19 CNS it was 91.9%; with U251 CNS, 87.8%; in the assay with PC-3 prostate it was 109%. Also, the growth with SK-MEL-5 melanoma was 113%; in the assay on UACC-62 melanoma it was 83%; in the assay with LOX IMVI melanoma, 101%; with SK-MEL-28 melanoma it was 91.5%.
On to `Cc1nn(-c2ccc([N+](=O)[O-])cc2)c2ncnc(NCCc3ccccc3)c12`, for which the growth in the assay with HCT-15 colon was 95.4%; with HT29 colon, 103%; in the assay with SNB-75 CNS, 87.9%; in the assay on SNB-19 CNS it was 97.2%; in the assay on U251 CNS, 102%; in the assay on PC-3 prostate, 88.7%. In addition, the growth with SK-MEL-5 melanoma is 104%; in the assay on UACC-62 melanoma, 90.5%; with LOX IMVI melanoma it was 103%; in the assay with SK-MEL-28 melanoma, 106%.
For the compound `COc1cc(-c2ncn(/C=C\C(=O)OC(C)C)n2)cc(C(F)(F)F)c1`, the growth is 3.97% (active) with HCT-15 colon; -14% (active) with HT29 colon; -29.3% (active) in the assay on SNB-75 CNS; 5.83% (active) in the assay with U251 CNS; 18.2% with PC-3 prostate; -38.4% (active) in the assay with SK-MEL-5 melanoma. Also, the growth is -10.9% (active) in the assay with UACC-62 melanoma, -73% (active) in the assay on LOX IMVI melanoma and -18.3% (active) in the assay with SK-MEL-28 melanoma.
Consider `COc1cc(C2NN=C3c4ccccc4CCC32)cc(OC)c1OC` (configuration not stated), for which the growth was 72.4% with HCT-15 colon; 105% in the assay with HT29 colon; 59.8% in the assay on SNB-75 CNS; 79.3% in the assay on SNB-19 CNS; 94.7% in the assay on U251 CNS; 75.2% with PC-3 prostate. The growth is 72.2% with SK-MEL-5 melanoma, 69.8% in the assay on UACC-62 melanoma, 82.4% in the assay on LOX IMVI melanoma and 101% in the assay with SK-MEL-28 melanoma.
As to `CC(C)CSc1nc(NN)c(C#N)c(-c2ccccc2)n1`, the growth with HCT-15 colon is 86.6%; in the assay on HT29 colon, 103%; in the assay with SNB-19 CNS it was 88.8%; in the assay on U251 CNS it was 95.3%; in the assay with PC-3 prostate it was 89.3%; with SK-MEL-5 melanoma, 91.1%. Moreover, the growth with UACC-62 melanoma is 95.3%; in the assay with LOX IMVI melanoma, 90.6%; in the assay on SK-MEL-28 melanoma, 107%.
On to `O=[N+]([O-])c1ccc(-c2cn(-c3ccccc3)c(-c3ccccc3)n2)cc1`, for which the growth is 95.2% in the assay on HCT-15 colon; 98.6% with HT29 colon; 70.7% in the assay with SNB-75 CNS; 36.3% with SNB-19 CNS; 58.6% with U251 CNS; 48.1% with PC-3 prostate. Moreover, the growth was 128% in the assay on SK-MEL-5 melanoma, 83.1% in the assay on UACC-62 melanoma, 94.3% in the assay on LOX IMVI melanoma and 96.7% in the assay with SK-MEL-28 melanoma.
